Measurements reported in paper PMC11062922 (Nature Chemical Biology, 2023).
Read-outs that look alike come from different tables or passages of the source.

What was measured:
Design in all cases: species or system human, MV4-11 + K-562 + COLO205 + SK-N-BE2 + OVCAR-8
ADRBK1 = conditions: read-out: apparent Kd, n = 1
AURKA = conditions: read-out: apparent Kd; compound concentrations:100 nM and 1000 nM (sheet 'Samples'); n = 1
CDC42BPA = conditions: read-out: apparent Kd; compound concentrations:100 nM and 1000 nM (sheet 'Samples'); n = 1
CDC42BPB = conditions: read-out: apparent Kd; compound concentrations:100 nM and 1000 nM (sheet 'Samples'); n = 1
CDC42BPG = conditions: read-out: apparent Kd; compound concentrations:100 nM and 1000 nM (sheet 'Samples'); n = 1
CDK6 = conditions: read-out: apparent Kd, n = 1
CDKL5 = conditions: read-out: apparent Kd; compound concentrations:100 nM and 1000 nM (sheet 'Samples'); n = 1
CHEK1 = conditions: read-out: apparent Kd; compound concentrations:100 nM and 1000 nM (sheet 'Samples'); n = 1
CSNK1G1 = conditions: read-out: apparent Kd; compound concentrations:100 nM and 1000 nM (sheet 'Samples'); n = 1
FN3KRP = conditions: read-out: apparent Kd; compound concentrations:100 nM and 1000 nM (sheet 'Samples'); n = 1
MTHFD1 = conditions: read-out: apparent Kd; compound concentrations:100 nM and 1000 nM (sheet 'Samples'); n = 1
NUAK1 = conditions: read-out: apparent Kd; compound concentrations:100 nM and 1000 nM (sheet 'Samples'); n = 1
NUAK2 = conditions: read-out: apparent Kd; compound concentrations:100 nM and 1000 nM (sheet 'Samples'); n = 1
PDXK = conditions: read-out: apparent Kd; compound concentrations:100 nM and 1000 nM (sheet 'Samples'); n = 1
PKN1 = conditions: read-out: apparent Kd; compound concentrations:100 nM and 1000 nM (sheet 'Samples'); n = 1
PKN2 = conditions: read-out: apparent Kd; compound concentrations:100 nM and 1000 nM (sheet 'Samples'); n = 1
PRKAA1 = conditions: read-out: apparent Kd; compound concentrations:100 nM and 1000 nM (sheet 'Samples'); n = 1
PRKACA = conditions: read-out: apparent Kd; compound concentrations: 100 nM and 1000 nM (sheet 'Samples'), CATDS: 9.7859849759824202E-2; n = 1
PRKACB = conditions: read-out: apparent Kd; compound concentrations:100 nM and 1000 nM (sheet 'Samples'); n = 1
PRKAG1 = conditions: read-out: apparent Kd; compound concentrations:100 nM and 1000 nM (sheet 'Samples'); n = 1
PRKAG2 = conditions: read-out: apparent Kd; compound concentrations:100 nM and 1000 nM (sheet 'Samples'); n = 1
PRKCA = conditions: read-out: apparent Kd, n = 1
PRKCB = conditions: read-out: apparent Kd, n = 1
PRKCD = conditions: read-out: apparent Kd, n = 1
PRKCQ = conditions: read-out: apparent Kd, n = 1
PRKG1 = conditions: read-out: apparent Kd; compound concentrations:100 nM and 1000 nM (sheet 'Samples'); n = 1
PRKX;PRKY = conditions: read-out: apparent Kd; compound concentrations:100 nM and 1000 nM (sheet 'Samples'); n = 1
ROCK1 = conditions: read-out: apparent Kd; compound concentrations:100 nM and 1000 nM (sheet 'Samples'); n = 1
ROCK2 = conditions: read-out: apparent Kd; compound concentrations:100 nM and 1000 nM (sheet 'Samples'); n = 1
RPS6KA5 = conditions: read-out: apparent Kd; compound concentrations:100 nM and 1000 nM (sheet 'Samples'); n = 1
RPS6KB1 = conditions: read-out: apparent Kd, n = 1
ADCK3 = conditions: read-out: apparent Kd; compound concentrations: 100 nM and 1000 nM (sheet 'Samples'), CATDS: 0.21121986416857899; n = 1
RIPK2 = conditions: read-out: apparent Kd; compound concentrations: 100 nM and 1000 nM (sheet 'Samples'), CATDS: 0.926895955727292; n = 1
RIPK3 = conditions: read-out: apparent Kd; compound concentrations: 100 nM and 1000 nM (sheet 'Samples'), CATDS: 0.31380158399753799; n = 1
CLK3 = conditions: read-out: apparent Kd; compound concentrations: 100 nM and 1000 nM (sheet 'Samples'), CATDS: 0.34896481785662797; n = 1
ADCK5 = conditions: read-out: apparent Kd; compound concentrations:100 nM and 1000 nM (sheet 'Samples'); n = 1
CDK4 = conditions: read-out: apparent Kd; compound concentrations:100 nM and 1000 nM (sheet 'Samples'); n = 1
GSK3A = conditions: read-out: apparent Kd, n = 1
ADK = conditions: read-out: apparent Kd, compound concentrations: 100 nM and 1000 nM (sheet 'Samples'), n = 1
CLK1 = conditions: read-out: apparent Kd; compound concentrations: 100 nM and 1000 nM (sheet 'Samples'), CATDS: 5.4208995397741003E-2; n = 1
DYRK1A = conditions: read-out: apparent Kd; compound concentrations: 100 nM and 1000 nM (sheet 'Samples'), CATDS: 5.0124883186775999E-2; n = 1
GSK3B = conditions: read-out: apparent Kd; compound concentrations: 100 nM and 1000 nM (sheet 'Samples'), CATDS: 0.116009702502103; n = 1
ICK = conditions: read-out: apparent Kd; compound concentrations: 100 nM and 1000 nM (sheet 'Samples'), CATDS: 5.3965454645481803E-2; n = 1
NQO2 = conditions: read-out: apparent Kd; compound concentrations: 100 nM and 1000 nM (sheet 'Samples'), CATDS: 5.4334591839862598E-2; n = 1
RPS6KA6 = conditions: read-out: apparent Kd; compound concentrations: 100 nM and 1000 nM (sheet 'Samples'), CATDS: 0.14606611193567601; n = 1
COX5A = conditions: read-out: apparent Kd; compound concentrations: 100 nM and 1000 nM (sheet 'Samples'), CATDS: 0.19729380709152999; n = 1
MAP2K2 = conditions: read-out: apparent Kd; compound concentrations: 100 nM and 1000 nM (sheet 'Samples'), CATDS: 0.19454488197691899; n = 1
NQO1 = conditions: read-out: apparent Kd; compound concentrations: 100 nM and 1000 nM (sheet 'Samples'), CATDS: 0.179031281586436; n = 1
RAN = conditions: read-out: apparent Kd; compound concentrations: 100 nM and 1000 nM (sheet 'Samples'), CATDS: 0.206069741930102; n = 1
[1] = compound concentrations:100 nM and 1000 nM (sheet 'Samples')

Question: What does the source list for COc1ccc(O)c(C(=O)c2ccc(C(=O)O[C@@H]3CCCNC[C@H]3NC(=O)c3ccncc3)cc2)c1F.Cl [RO0480500-002]?
Answer: potency estimated from few doses (ADRBK1; [1]): 119 nM; potency estimated from few doses (AURKA): 693 nM; potency estimated from few doses (CDC42BPA): 413 nM; potency estimated from few doses (CDC42BPB): 51.3 nM; potency estimated from few doses (CDC42BPG): 630 nM; potency estimated from few doses (CDK6; [1]): 2090 nM; potency estimated from few doses (CDKL5): 237 nM; potency estimated from few doses (CHEK1): 26.5 nM; potency estimated from few doses (CSNK1G1): 2260 nM; potency estimated from few doses (FN3KRP): 764 nM; potency estimated from few doses (MTHFD1): 1020 nM; potency estimated from few doses (NUAK1): 16.5 nM; potency estimated from few doses (NUAK2): 150 nM; potency estimated from few doses (PDXK): 1410 nM; potency estimated from few doses (PKN1): 116 nM; potency estimated from few doses (PKN2): 241 nM; potency estimated from few doses (PRKAA1): 485 nM; potency estimated from few doses (PRKACA): 12.8 nM; potency estimated from few doses (PRKACB): 21.1 nM; potency estimated from few doses (PRKAG1): 1510 nM; potency estimated from few doses (PRKAG2): 75 nM; potency estimated from few doses (PRKCA; [1]): 227 nM; potency estimated from few doses (PRKCB; [1]): 506 nM; potency estimated from few doses (PRKCD; [1]): 25.7 nM; potency estimated from few doses (PRKCQ; [1]): 769 nM; potency estimated from few doses (PRKG1): 4.47 nM; potency estimated from few doses (PRKX;PRKY): 40.2 nM; potency estimated from few doses (ROCK1): 19.2 nM; potency estimated from few doses (ROCK2): 19.1 nM; potency estimated from few doses (RPS6KA5): 75 nM; potency estimated from few doses (RPS6KB1; [1]): 38.6 nM

Question: Which potency estimated from few doses (ADCK3) does the source give for CC(C)S(=O)(=O)c1ccc2nccc(Nc3ccc4scnc4c3)c2c1 [GSK872] here?
Answer: The potency estimated from few doses was 483 nM.

Question: What about the potency estimated from few doses (RIPK2) of the same compound?
Answer: The potency estimated from few doses was 2.51 nM.

Question: What about the potency estimated from few doses (RIPK3) of the same compound?
Answer: The potency estimated from few doses was 70.7 nM.

Question: COc1ccc(CNC(=O)NC2CCN(c3ccnc(Nc4ccc(OC)cc4)n3)C2)cc1 (stereo not shown) [GSK1379727A] was tested. Which potency estimated from few doses (ADRBK1; compound concentrations: 100 nM and 1000 nM (sheet 'Samples'), CATDS: 0.35126637263884503) did it give?
Answer: The potency estimated from few doses was 1270 nM.

Question: And the potency estimated from few doses (CDK6; compound concentrations: 100 nM and 1000 nM (sheet 'Samples'), CATDS: 0.30417888081932698)?
Answer: The potency estimated from few doses was 1700 nM.

Question: And the potency estimated from few doses (CLK3)?
Answer: The potency estimated from few doses was 1280 nM.

Question: O=C(Nc1n[nH]c2nc(-c3nccs3)c(Br)cc12)C1CCCC1 [SB-742609] was tested. Which potency estimated from few doses (ADCK5) did it give?
Answer: The potency estimated from few doses was 1310 nM.

Question: And the potency estimated from few doses (CDK4)?
Answer: The potency estimated from few doses was 1110 nM.

Question: And the potency estimated from few doses (GSK3A; [1])?
Answer: Its potency estimated from few doses is 519 nM.

Question: Which potency estimated from few doses (ADK; CATDS: 5.0768617440539301E-2) does the source give for Cn1cc(C2=C(c3cn(CCCNC(=N)N)c4ccccc34)C(=O)NC2=O)c2ccccc21 [RO0318352-000] here?
Answer: The potency estimated from few doses was 1420 nM.

Question: And the potency estimated from few doses (CLK1)?
Answer: The potency estimated from few doses was 1010 nM.

Question: What about the potency estimated from few doses (DYRK1A) of the same compound?
Answer: The potency estimated from few doses was 1530 nM.

Question: And the potency estimated from few doses (GSK3A; compound concentrations: 100 nM and 1000 nM (sheet 'Samples'), CATDS: 9.7790905070532702E-2)?
Answer: The potency estimated from few doses was 125 nM.

Question: And the potency estimated from few doses (GSK3B)?
Answer: Its potency estimated from few doses is 83.7 nM.

Question: What about the potency estimated from few doses (ICK) of the same compound?
Answer: The potency estimated from few doses was 1040 nM.

Question: What about the potency estimated from few doses (NQO2) of the same compound?
Answer: Its potency estimated from few doses is 1000 nM.

Question: What about the potency estimated from few doses (PRKCA; compound concentrations: 100 nM and 1000 nM (sheet 'Samples'), CATDS: 0.15913397901311099) of the same compound?
Answer: The potency estimated from few doses was 45.1 nM.

Question: What about the potency estimated from few doses (PRKCB; compound concentrations: 100 nM and 1000 nM (sheet 'Samples'), CATDS: 9.8351239927142994E-2) of the same compound?
Answer: Its potency estimated from few doses is 124 nM.

Question: What about the potency estimated from few doses (PRKCD; compound concentrations: 100 nM and 1000 nM (sheet 'Samples'), CATDS: 0.131457549494816) of the same compound?
Answer: The potency estimated from few doses was 64.4 nM.

Question: And the potency estimated from few doses (PRKCQ; compound concentrations: 100 nM and 1000 nM (sheet 'Samples'), CATDS: 0.25317838429330802)?
Answer: The potency estimated from few doses was 21.7 nM.

Question: And the potency estimated from few doses (RPS6KA6)?
Answer: Its potency estimated from few doses is 52.6 nM.

Question: What about the potency estimated from few doses (RPS6KB1; compound concentrations: 100 nM and 1000 nM (sheet 'Samples'), CATDS: 4.9333736806527098E-2) of the same compound?
Answer: The potency estimated from few doses was 1670 nM.

Question: COc1ccc(Nc2nccc(NCCNC(=O)Nc3ccccc3F)n2)cc1 [GSK1379901A] was tested. Which potency estimated from few doses (ADK; CATDS: 0.22973332446561601) did it give?
Answer: Its potency estimated from few doses is 1220 nM.

Question: And the potency estimated from few doses (COX5A)?
Answer: Its potency estimated from few doses is 1630 nM.

Question: And the potency estimated from few doses (MAP2K2)?
Answer: The potency estimated from few doses was 1680 nM.

Question: What about the potency estimated from few doses (NQO1) of the same compound?
Answer: Its potency estimated from few doses is 2010 nM.

Question: What about the potency estimated from few doses (RAN) of the same compound?
Answer: The potency estimated from few doses was 1490 nM.
